PubChem BioAssay (NCATS)
Inconclusive results are not listed. Unmarked numbers belong to inactive results. Activity calls are given as the source filed them. Calls come from the whole dose curve; as a rule, active = well fitted inhibition curve with a large enough effect; inconclusive = small, poorly fitted or top-dose-only effect; inactive = no such curve, though single readings can be large or run the other way. Where a SMILES comes first, the peptide text is derived from it. The star is where a group is joined. βNA = c1ccc2cc(N*)ccc2c1; Cbz = O=C(OCc1ccccc1)*

Test system: Zika virus NS2B-NS3 protease (unlinked complex)
Assay: Primary screen GU Rhodamine qHTS for Zika virus inhibitors: Unlinked NS2B-NS3 protease assay (AID 1347159); note: nearly all actives have a fitted effect of over 60% in size
Settings: Recombinant ZIKV NS2B-NS3 protease, Rhodamine110 substrate fluorescence; series mostly up to 107 µM; activity change, negative = inhibition: at the top concentration
Summary of the method: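 Percent inhibition came from the 15-min rise in Rhodamine110 fluorescence (1.5 microM substrate, ~15% conversion), normalized to no-inhibitor and no-enzyme wells and Hill-fitted. Unlinked protease, 25 nM, pH 8.0 Tris buffer; compounds up to 114 microM, 15-min preincubation.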
% is set by controls: 0 for no effect and ±100 for the full control effect; potency is the fitted concentration of half-maximal effect.

SMILES	activity change, negative = inhibition	Potency
CN(C)CCC[C@]1(c2ccc(F)cc2)OCc2cc(C#N)ccc21	21.6%	–
COC(=O)C1=CO[C@@H](O[C@@H]2O[C@H](CO)[C@@H](O)[C@H](O)[C@H]2O)[C@@H]2[C@@H](C(=O)O)CC[C@H]12	-26.7% [at 57.1 µM]	–
O=C(OCC1OC(Oc2ccc(O)cc2COC(=O)C2(O)C(O)CCC(=O)C2OC(=O)C2C=CCC2)C(OC(=O)C2C=CCC2)C(O)C1O)C1C=CCC1 (centres undefined)	0.949% [at 32.5 µM]	–
O=C(O)CCc1cc2ccoc2cc1O[C@@H]1O[C@H](CO)[C@@H](O)[C@H](O)[C@H]1O	13.4%	–
CC1(C)CC[C@]2(C(=O)O)CC[C@]3(C)C(=CCC4[C@@]5(C)C[C@@H](O)[C@H](O)[C@](C)(CO)C5CC[C@]43C)[C@@H]2[C@@H]1O (some centres undefined)	7.68% [at 57.1 µM]	–
COC(=O)c1c(CC=C(C)C)c(OC2OC(CO)C(O)C(O)C2O)c2ccccc2c1OC1OC(CO)C(O)C(O)C1O (centres undefined)	2.83% [at 32.5 µM]	–
NC[C@H]1CCC[C@@H](CNC(=O)[C@@H](Cc2c[nH]c3ccccc23)NC(=O)N2CCC3(C=Cc4ccccc43)CC2)C1	-14.4%	–
C[C@H]1CC[C@@]2(OC1)O[C@H]1CC3C4CC[C@H]5C[C@@H](O[C@@H]6O[C@H](CO)[C@H](O[C@@H]7O[C@H](CO)[C@@H](O)[C@H](O[C@@H]8OC[C@@H](O)[C@H](O)[C@H]8O)[C@H]7O[C@@H]7O[C@H](CO)[C@@H](O)[C@H](O)[C@H]7O)[C@H](O)[C@H]6O)[C@H](O)C[C@]5(C)C4=CC(=O)[C@]3(C)[C@H]1[C@@H]2C (some centres undefined)	4.86% [at 32.5 µM]	–
CC1(C)CC[C@]2(C(=O)O)CC[C@]3(C)C(=CCC4[C@@]5(C)CC[C@H](O[C@@H]6O[C@H](C(=O)O)[C@@H](O)[C@H](O[C@@H]7O[C@H](CO)[C@H](O)[C@H](O)[C@H]7O)[C@H]6O[C@@H]6O[C@H](CO)[C@@H](O)[C@H](O)[C@H]6O)C(C)(C)C5CC[C@]43C)[C@@H]2C1 (some centres undefined)	–	5.62 µM (active)
CCCC1=CC2=C(CO1)C(=O)C(C)(O)C(OC(=O)c1c(C)cc(OC)cc1O)C2 (centres undefined)	-28.2% [at 57.1 µM]	–
COc1cc(C2CC(=O)Nc3c2cc(Br)c2ccccc32)cc(OC)c1OC (centres undefined)	-5.91%	–
O=C(O)Cc1cn([C@@H]2OC[C@@H](O[C@@H]3O[C@H](CO)[C@@H](O)[C@H](O)[C@H]3O)[C@H](O)[C@H]2O[C@@H]2O[C@H](CO)[C@@H](O)[C@H](O)[C@H]2O)c2ccccc12	18.2% [at 32.5 µM]	–
C[C@@H]1O[C@@H](O[C@H]2[C@H](Oc3cc(O)c(C(=O)CCc4ccc(O)cc4)c(O)c3)O[C@H](CO)[C@@H](O)[C@@H]2O)[C@H](O)[C@H](O)[C@H]1O	6.03%	–
CCC(C)/C=C(C)/C=C/C(=O)C1CCC(O)C(C)(O)C1=O (centres undefined)	–	17.8 µM (active)
COC(=O)C(CC1(OC(=O)C(C)C)c2ccccc2N2C(=O)C(C)(C)N(O)C21)n1cnc2ccccc2c1=O (centres undefined)	-15.8% [at 57.1 µM]	–
COc1cccc(CN(C(=O)CC(C)(C)C)C2CC(C(=O)N3CCNCC3)N(Cc3ccc4c(c3)OCO4)C2)c1 (centres undefined)	-21.2%	–
CC(C)=CC1C[C@](C)(O)[C@@H]2[C@H]3CCC4[C@@]5(C)CC[C@H](O[C@@H]6OC[C@H](O)[C@H](O[C@@H]7O[C@H](CO[C@@H]8O[C@H](CO)[C@@H](O)[C@H](O)[C@H]8O)[C@@H](O)[C@H](O)[C@H]7O)[C@H]6O[C@@H]6O[C@@H](C)[C@H](O)[C@@H](O)[C@H]6O)C(C)(C)[C@@H]5CC[C@@]4(C)[C@@]34CO[C@@]2(C4)O1 (some centres undefined)	16.6% [at 32.5 µM]	–
CC(C)(C)NS(=O)(=O)c1ccc(-c2ccc3[nH]nc(N)c3c2)cc1	5.09%	–
CC1(C)CC2C3=CCC4[C@@]5(C)CC[C@H](OC6OCC(O)C(OC7OC(CO)C(O)C(O)C7O)C6O)C(C)(C)C5CC[C@@]4(C)[C@]3(C)C[C@H](O)[C@@]2(CO)[C@H](OC(=O)c2ccccc2)C1 (some centres undefined)	1.81% [at 32.5 µM]	–
CC(C)[C@@](O)(c1ccc2cc(OC(F)F)c(OC(F)F)cc2c1)c1cn[nH]n1	-23.1%	–

SMILES	activity change, negative = inhibition	Potency
CCC(=O)N1CCc2cc(OC)c(O)cc2C1	1.81%	–
CC(C)(CC(=O)N1CCCC1)NCC(=O)N1C[C@@H](F)C[C@H]1C#N	0%	–
CC(C)CC(NC(=O)OCc1ccccc1)C(=O)NC(CC(C)C)C(=O)NC(CCC(=O)O)C(=O)Nc1ccc2ccccc2c1 (stereo not drawn) (Cbz-Leu-Leu-Glu-βNA; configuration not given here)	–	11.2 µM (active)
O=C(O)C(Cc1ccccc1)NC(=O)C1CCCN1 (stereo not drawn) (H-Pro-Phe-OH; configuration not given here)	15.8%	–
CN1CCCC1Cc1c[nH]c2ccc(CCS(=O)(=O)c3ccccc3)cc12 (centres undefined)	-5.7%	–
CC(NC(=O)CC(=O)O)C(=O)Nc1ccccc1C(N)=O (centres undefined)	15.4%	–
COC(=O)C1=COC(OC2OC(CO)C(O)C(O)C2O)C2C(C)C(OC(C)=O)C(OC(=O)c3ccccc3)C12 (centres undefined)	-19.8% [at 57.1 µM]	–
CC1=CC23[C@H](C=C(C(=O)O)[C@@H]2COC(=O)[C@]3(O)CO)[C@@H]1C (some centres undefined)	12.3%	–
Nc1ncnc2c1c(COc1cccc(Cl)c1)nn2C1CCOCC1	17.7%	–
O=C(c1ccc(Cl)c([N+](=O)[O-])c1)N1CCN(c2ccccc2F)CC1	-7.65%	–
Nc1ncnc2c1ncn2[C@H]1O[C@@H](C(=O)N2CCN(CC(=O)Nc3cccc4c3CNC4=O)CC2)[C@H](O)[C@@H]1O	79.6%	–
CC1(C)CC[C@]2(C(=O)O[C@@H]3O[C@H](CO)[C@@H](O)[C@H](O)[C@H]3O)CC[C@]3(C)C(=CCC4[C@@]5(C)CC[C@H](OC6OC(C(=O)O)C(OC7OC(CO)C(O)C(O)C7O)C(O)C6O)C(C)(C)C5CC[C@]43C)C2C1 (some centres undefined)	-5.37% [at 32.5 µM]	–
COc1cc2c(cc1OC)N1C(=O)C[C@@]34C=CC[N@+]5([O-])CC[C@H]2[C@H](CC3)[C@@]145	-21.5%	–
COC(=O)C1=COC(O[C@@H]2O[C@H](CO)[C@@H](O)[C@H](O)[C@H]2O)[C@@H]2[C@@](C)(O)[C@@H](OC(=O)/C=C/c3ccccc3)C[C@]12O (some centres undefined)	-21.2% [at 57.1 µM]	–
CC(=O)/C=C/C1(O)C(C)(C)CC(O)CC1(C)O (centres undefined)	26.2%	–
Cc1onc(-c2ccccc2Cl)c1C(=O)N(C)c1ccc(Cl)cc1	4.09%	–
C=C1C(OC(C)=O)C(=O)C2C(C)(C)C(O)CCC2(C)C1CC(OC(C)=O)/C(C)=C/COC(C)=O (centres undefined)	21.3% [at 57.1 µM]	–
C=CC1(C)CC2CCC3C(C)(C(=O)O)CCCC3(C)C2=CC1=O (centres undefined)	15.4%	–
COc1ccc(Oc2c(Cl)cnn(C3c4ccccc4-c4ccccc43)c2=O)cc1	-14%	–
